Test results as given in PubChem BioAssay AID1159580 (chemical genetic matrix, 2015).
Values joined by “and” are separate entries in the source; they are usually repeats but may differ in a detail not shown here. Equal entries are not always repeated. Hit rate of the full screen: of about 5,500 compounds, about 2,000 (36%) were called active. Another 18% or so got no clear call; they are omitted. Cut-off read from the data, not from the text of the source: active = normalized growth mostly below about 0.91 (no sharp cut-off); inconclusive = no clear call, values can overlap the other calls; inactive = mostly above about 0.92. The list shows a part of the results.

Assay: chemical genetic growth profiling, strain panel (AID 1159580);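 note: tested at 20 µM; growth read once vehicle control cultures reached saturation at 30 °C; 1 = growth at the plate median or of vehicle wells; lower values mean less growth of the strain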
Conditions: S. cerevisiae deletion strains, growth OD

Measured: normalized growth

CC(C)c1c(O)c(-c2cc3c(c(C(C)C)c2O)CCC2C(C)(C)CCC[C@]32C)cc2c1CCC1C(C)(C)CCC[C@]21C (stereo partly specified)
inactive: locus YAL013W, strain DEP1, active compounds read low 1.01 | locus YAL021C, strain ccr4, active compounds read low 0.987 | locus YAL026C, strain drs2, active compounds read low 0.988 | locus YAL030W, strain snc1, active compounds read low 0.996 | locus YBL061C, strain skt5, active compounds read low 0.991 | locus YBR009C, strain hhf1, active compounds read low 1.02 | locus YBR021W, strain FUR4, active compounds read low 1.03 | locus YBR023C, strain chs3, active compounds read low 0.992 | locus YBR171W, strain sec66, active compounds read low 0.976 | locus YBR229C, strain ROT2, active compounds read low 1.02 | locus YBR231C, strain swc5, active compounds read low 0.99 | locus YBR279W, strain paf1, active compounds read low 0.99 | locus YCL011C, strain gbp2, active compounds read low 0.983 | locus YCL016C, strain dcc1, active compounds read low 0.976 | locus YCL029C, strain bik1, active compounds read low 1.02 | locus YCL061C, strain MRC1, active compounds read low 0.982 | locus YCL069W, strain vba3, active compounds read low 0.998 | locus YCR088W, strain abp1, active compounds read low 1 | locus YDL005C, strain med2, active compounds read low 0.964 | locus YDL035C, strain GPR1, active compounds read low 1.02 | locus YDL040C, strain nat1, active compounds read low 0.991 | locus YDL074C, strain BRE1, active compounds read low 1.02 | locus YDL101C, strain DUN1, active compounds read low 1.01 | locus YDL134C, strain PPH21, active compounds read low 1.01 | locus YDL185W, strain tfp1, active compounds read low 1.04 | locus YDL192W, strain arf1, active compounds read low 1.03 | locus YDR001C, strain nth1, active compounds read low 0.984 | locus YDR069C, strain doa4, active compounds read low 0.982 | locus YDR101C, strain arx1, active compounds read low 1.01 | locus YDR137W, strain rgp1, active compounds read low 0.982 | locus YDR150W, strain NUM1, active compounds read low 1.02 | locus YDR159W, strain sac3, active compounds read low 0.986 | locus YDR162C, strain NBP2, active compounds read low 1.02 | locus YDR195W, strain ref2 0.938 | locus YDR297W, strain sur2, active compounds read low 0.985 | locus YDR318W, strain mcm21, active compounds read low 1.02 | locus YDR334W, strain swr1, active compounds read low 0.972 | locus YDR335W, strain msn5, active compounds read low 0.986 | locus YDR388W, active compounds read low 1.01 | locus YDR392W, strain spt3, active compounds read low 0.982 | locus YDR502C, strain sam2, active compounds read low 1.01 | locus YEL003W, strain gim4, active compounds read low 0.995 | locus YEL037C, strain rad23, active compounds read low 0.99 | locus YEL061C, strain CIN8 (second series), active compounds read low 0.993 | locus YEL061C, strain CIN8, active compounds read low 1.01 | locus YER015W, strain faa2, active compounds read low 0.985 | locus YER016W, strain bim1, active compounds read low 0.972 | locus YER110C, active compounds read low 1.02 | locus YER111C, strain swi4, active compounds read low 0.992 | locus YER155C, strain BEM2 (second series), active compounds read low 0.992 | locus YER155C, strain BEM2, active compounds read low 1.01 | locus YER167W, strain BCK2, active compounds read low 1.03 | locus YFR010W, strain ubp6, active compounds read low 1.01 | locus YGL078C, strain dbp3, active compounds read low 1.01 | locus YGL086W, strain mad1, active compounds read low 1.02 | locus YGL167C, strain pmr1, active compounds read low 0.993 | locus YGL173C, strain kem1, active compounds read low 0.972 | locus YGL227W, strain vid30, active compounds read low 0.982 | locus YGL240W, strain doc1, active compounds read low 0.988 | locus YGL248W, strain PDE1, active compounds read low 1.02 | locus YGL253W, strain hxk2, active compounds read low 0.985 | locus YGR078C, strain PAC10, active compounds read low 1.01 | locus YGR135W, strain pre9, active compounds read low 1.01 | locus YGR229C, strain SMI1, active compounds read low 1.01 | locus YGR252W, strain gcn5, active compounds read low 1.06 | locus YHR013C, strain ard1, active compounds read low 0.947 | locus YHR027C, strain rpn1, active compounds read low 0.985 | locus YHR030C, strain SLT2, active compounds read low 1.01 and 0.972 | locus YHR079C, strain IRE1 (second series), active compounds read low 1.01 | locus YHR079C, strain IRE1, active compounds read low 0.965 | locus YHR094C, strain hxt1, active compounds read low 1.02 | locus YHR129C, strain ARP1, active compounds read low 1 | locus YHR142W, strain chs7, active compounds read low 0.986 | locus YHR200W, strain rpn10, active compounds read low 1.02 | locus YIL066C, strain RNR3, active compounds read low 1.02 | locus YIL073C, strain SPO22, active compounds read low 1.08 | locus YIL125W, strain kgd1, active compounds read low 1.02 | locus YIR030C, strain dcg1, active compounds read low 1.01 | locus YJL092W, strain hpr5, active compounds read low 0.979 | locus YJL095W, strain BCK1 (second series), active compounds read low 0.997 | locus YJL095W, strain BCK1, active compounds read low 1.01 and 1 | locus YJL115W, strain asf1, active compounds read low 0.956 | locus YJL129C, strain trk1, active compounds read low 0.988 | locus YJL134W, strain LCB3, active compounds read low 1.01 | locus YJL154C, strain vps35, active compounds read low 0.985 | locus YJL164C, strain tpk1, active compounds read low 0.994 | locus YJL166W, strain qcr8, active compounds read low 0.997 | locus YJL168C, strain set2, active compounds read low 1.02 | locus YJL187C, strain SWE1 (second series), active compounds read low 1.01 | locus YJR043C, strain POL32, active compounds read low 1.03 | locus YJR066W, strain TOR1, active compounds read low 0.945
